Our source for the Potency values is PubChem BioAssay AID651558 (National Center for Advancing Translational Sciences (NCATS), 2012).

Each structure is given as a SMILES string. Values joined by “and” are separate entries in the source; they are usually repeats but may differ in a detail not shown here. Equal values may be shown once. Hit rate of the full screen: of about 1,200 compounds, about 480 (40%) were called active. Not shown: some 29% with an inconclusive outcome. Calls come from the whole dose curve; as a rule, active = well fitted inhibition curve with a large enough effect; inconclusive = small, poorly fitted or top-dose-only effect; inactive = no such curve, though single readings can be large or run the other way. Some of the results follow.
Potency is the fitted concentration of half-maximal effect.

The experiment is described as follows: qHTS Assay to Find Inhibitors of Chronic Active B-Cell Receptor Signaling: Hit Validation in Primary Screen. Note: nearly all actives have a fitted effect of over 75% in size. As to conditions: ABC-DLBCL IkB-luc/CBR ratio luminescence, 4 h; series mostly up to 46.1 µM. The method in brief: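 Concentration series (3 nM to 46 uM) tested on TMD8 cells induced with doxycycline for 4 h. Filter-corrected green (IkBa fusion) over red (unfused) luciferase signal; Data were normalised to 10 uM MG-132 and untreated cell wells.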
(qHTS replaces the single test concentration by a dilution series.)
Turning to `CCOc1cccc(/C=C/c2ccc3cccc(O)c3n2)c1OC`, the Potency entry is “inactive”.

As for `CCN1C(=O)C(O)(C2COC(C)(C)CC2=O)c2cc(Br)ccc21` (stereo unspecified), the Potency was 18.4 µM (active).

With `C=CCN(CC=C)C(=S)NC(=O)c1ccc(OC)cc1`, the Potency entry is “inactive”.

`COc1cc(/C=C\C(=O)OCn2nnc3ccccc3c2=O)cc(OC)c1OC`: the Potency result was “inactive”.

For `OC[C@H]1O[C@@H](n2cnc3c(Nc4ccccc4)ncnc32)[C@H](O)[C@@H]1O`, the Potency was 7.31 µM (active).

In the case of `Cc1ccccc1C(=O)Oc1ccc2ccc(O)cc2c1`, the Potency entry is “inactive”.

Take `COc1ccc(CC(=O)OCC(=O)c2c[nH]c3ccccc23)cc1`: the Potency result was “inactive”.

Regarding `Cc1ccc(C(=O)Oc2ccc(Cl)c3cccnc23)cc1[N+](=O)[O-]`, the Potency result was “inactive”.

As for `COc1ccc(CNc2nc(NCc3ccc(OC)cc3)c3ncn(C4CCCC4)c3n2)cc1`, the Potency was 2.31 µM (active).

Regarding `CN(CC(=O)Nc1ccccc1C(F)(F)F)C(=O)c1ccccc1Sc1ccccc1C#N`, the Potency result was “inactive”.

For `CCOC(=O)C1C(C(=O)OC)=C(c2ccc(OC)cc2)c2ccccc2N1S(=O)(=O)C(F)(F)F` (stereo unspecified), the Potency entry was “inactive”.

As to `C/C(=N\NC(=S)NCCc1ccccc1)c1cccc(Br)c1`, the Potency entry was “inactive”.

As to `COc1ccc(/C(C)=N/Nc2ccc(C(=O)O)cc2)cc1OC`, the Potency was 0.0231 µM (active).

In the case of `C=CCn1c(SCC(=O)Nc2cccc(S(N)(=O)=O)c2)nc2sc(C)c(C)c2c1=O`, the Potency is 5.17 µM (active).

Regarding `COc1ccc(C=C2c3ccccc3C(=O)c3ccccc32)c(OC)c1`, the Potency is 4.61 µM (active).

Regarding `COc1ccc(NC(=S)N/N=C/c2ccc(F)c(F)c2)cc1`, the Potency result is “inactive”.

As for `Cc1ccc(C(=O)c2cc([N+](=O)[O-])ccc2N2CCCCC2)cc1`, the Potency was 2.31 µM (active).

Regarding `C/C(=N\NC(=O)C(C)n1nc(C)c([N+](=O)[O-])c1C)c1ccccc1O` (stereo unspecified), the Potency entry is “inactive”.

For the compound `CC(C)NC(=S)N=Nc1c(O)[nH]c2ccc([N+](=O)[O-])cc12`, the Potency result is “inactive”.

Regarding `CCCC(C)NC(=O)c1ccc(C2SCC(=O)N2Cc2ccco2)cc1` (stereo unspecified), the Potency result is “inactive”.

`O=C(CNC(=O)c1ccco1)N=Nc1c(O)n(CCc2ccccc2)c2ccccc12`: the Potency is 5.8 µM (active).

As to `Cc1ccccc1NCC(=O)c1ccc(Br)cc1`, the Potency entry is “inactive”.

As to `COc1ccc(C(=O)N/N=C/c2ccccc2OC(=O)c2ccccc2)cc1`, the Potency is 0.651 µM (active).

With `NC(=O)c1c(NC(=O)CSc2nc(N)cc(=O)[nH]2)sc2c1CCCC2`, the Potency is 9.2 µM (active).

For the compound `COC(=O)c1ccc(C)c(NS(=O)(=O)c2ccc3c(c2)OCCO3)c1`, the Potency is 9.2 µM (active).

Regarding `Cc1ccsc1/C=C/C1=NCCCN1C`, the Potency entry is “inactive”.

In the case of `CCn1c2ccccc2c2cc(NC(=O)c3cc(OC)cc(OC)c3)ccc21`, the Potency was 2.06 µM (active).

For `COc1cc(C(=O)O/N=C(\N)c2ccc([N+](=O)[O-])cc2)cc(OC)c1OC`, the Potency result was “inactive”.

For `CCOC(=O)c1ccc(NC(=S)NNC(C)(C)C)cc1`, the Potency entry was “inactive”.

On to `CCN(CC(=O)Nc1ccccc1SC)Cc1nc2ccccc2c(=O)[nH]1`, for which the Potency entry was “inactive”.

As for `O=S1(=O)C=C(Sc2nc3cc(Cl)ccc3o2)c2ccccc21`, the Potency is 16.4 µM (active).

Turning to `COc1ccccc1OCCCN1C(=O)C(=O)c2cccc(C)c21`, the Potency result was “inactive”.

In the case of `CCCn1nnc(NC(=S)NC(=O)Cc2ccccc2)n1`, the Potency result was “inactive”.

For the compound `COc1ccc(/C=N/NC(=O)CCn2cnc(-c3ccccc3)c2-c2ccccc2)cc1`, the Potency is 2.31 µM (active).

For the compound `CC[C@]1(O)CC2CN(CCc3c([nH]c4ccccc34)[C@@](C(=O)OC)(c3cc4c(cc3OC)N(C=O)[C@H]3[C@@](O)(C(=O)OC)[C@H](OC(C)=O)[C@]5(CC)C=CCN6CC[C@]43[C@@H]65)C2)C1` (stereo partly specified), the Potency is 0.0517 µM (active).

In the case of `COC(=O)c1cnc(Oc2ccc(NC(=O)NC(=O)c3c(OC)cccc3OC)cc2)cc1C(F)(F)F`, the Potency is 1.84 µM (active).

For `Cc1nn(CCC(=O)NNC(=S)NCC(C)C)c(C)c1Br`, the Potency result was “inactive”.

For `Cc1ccc(S(=O)(=O)Cc2ccc(C(=O)N3CCN(c4cccc(C)c4C)CC3)o2)cc1`, the Potency is 5.17 µM (active) and 20.6 µM (active).

On to `C=CCn1c(SC2CCOC2=O)nc2sc(C)c(C)c2c1=O` (stereo unspecified), for which the Potency entry was “inactive”.

`COc1ccc2nc(NC(=S)NC(=O)c3ccco3)sc2c1`: the Potency entry is “inactive”.

Regarding `O=C(CSc1cccc[n+]1[O-])c1ccc(Cl)cc1`, the Potency result was “inactive”.

Turning to `COC(=O)c1ccccc1NC(=O)Cn1c(-c2nonc2N)nc2ccccc21`, the Potency was 0.731 µM (active).

Take `COc1ccc(C2CC(c3ccc(OC)c(OC)c3)=NN2C(=O)c2ccccc2)cc1` (stereo unspecified): the Potency is 6.51 µM (active).

`Cc1cccc(OCCCN2C(=O)C(=O)c3cc(C)ccc32)c1`: the Potency result was “inactive”.

As to `COc1ccc(-c2nn(-c3ccccc3)cc2C(=O)NC(=S)NNC(=O)c2ccncc2)cc1`, the Potency entry is “inactive”.

As to `O=C(N1CCN(c2ccccn2)CC1)N1c2ccccc2Sc2ccccc21`, the Potency was 7.31 µM (active).

Consider `O=C(CCl)Nc1cc(S(=O)(=O)N2CCCCCC2)ccc1Cl`, for which the Potency was 20.6 µM (active).

As to `S=c1[nH]cnc2sc(-c3ccccc3)cc12`, the Potency result is “inactive”.

Regarding `C[C@H](Cc1ccccc1)Nc1ncnc2c1ncn2[C@@H]1O[C@H](CO)[C@@H](O)[C@H]1O`, the Potency was 0.184 µM (active).

For `CN(C)c1ccc(C(=O)c2ccc(N(C)C)c3ccccc23)cc1`, the Potency was 0.291 µM (active).

Turning to `O=C(N/N=C/c1ccc(Cl)cc1)c1sccc1OCc1ccc(F)cc1`, the Potency was 5.17 µM (active).

As to `COc1ccc(/C=N\NC(=O)c2ccccc2F)cc1COc1ccc(F)cc1F`, the Potency is 3.26 µM (active).

`CCOC(=O)COc1cccc2c(=O)n(CC(=O)NCc3ccc(F)cc3)ccc12`: the Potency was 3.26 µM (active).

`COc1cc(-c2c(-c3cc(OC)c(OC)c(OC)c3)noc2C)ccc1F`: the Potency was 1.3 µM (active).

For `O=C(NN=C1CCCC1)c1[nH]c2ccc(Cl)cc2c1-c1ccccc1`, the Potency was 13 µM (active).

Regarding `COCCNC(=S)N/N=C(\C)c1ccc(Cl)s1`, the Potency entry was “inactive”.

For the compound `COc1ccc(S(=O)(=O)Nc2cc3c(C(C)=O)c(C)oc3c3ccccc23)cc1`, the Potency was 2.06 µM (active).

As for `CCOC(=O)c1[nH]c(C)c(C(=O)N2CCc3ccccc32)c1C`, the Potency is 4.61 µM (active).

On to `COc1ccc(NC(=O)CSc2nc(N)c(C(=O)Nc3ccc(N(C)C)cc3)s2)cc1`, for which the Potency entry was “inactive”.

For the compound `COc1ccc(C)cc1NS(=O)(=O)c1ccc(-c2cnc(C3CC3)o2)cc1`, the Potency was 0.92 µM (active).

Regarding `CCN(CC)S(=O)(=O)c1ccc(N2CCOCC2)c(NC(=O)c2c3c(nc4ccccc24)CCC3)c1`, the Potency entry was “inactive”.

`O=C(CSc1cccc[n+]1[O-])c1ccc(Cl)s1`: the Potency entry is “inactive”.

In the case of `CCOc1ccccc1N=NC1C(=O)N(C(N)=S)N=C1C` (stereo unspecified), the Potency result is “inactive”.

For `Cc1noc(C)c1COc1ccc(CC(=O)NCc2ccccc2)cc1`, the Potency was 14.6 µM (active).

On to `CCOCCOC(=O)c1[nH]c2c(c1C)C(=O)CC(c1ccccc1)C2` (stereo unspecified), for which the Potency is 1.64 µM (active).

On to `COc1ccc(N2C(=O)CS/C2=N\C(=S)Nc2ccccc2)cc1`, for which the Potency entry was “inactive”.

Turning to `CC1=Nc2cc(C(=O)NC3CCCCC3)ccc2Sc2ccc(Cl)cc21`, the Potency is 2.31 µM (active).

Turning to `CC1CCN(C(=O)CCCOc2cc(=O)n(C)c3ccccc23)CC1`, the Potency is 23.1 µM (active).

With `Cc1ccccc1NC(=S)NCc1ccc2c(c1)cc(C)n2C`, the Potency was 1.46 µM (active).

In the case of `COc1ccc(NC(=S)N/N=C/c2ccc(F)cc2)cc1OC`, the Potency entry is “inactive”.

As to `COc1ccc(-c2cc(C(=O)N/N=C(\C)c3cccnc3)c3ccccc3n2)cc1`, the Potency result is “inactive”.

With `CCCCn1c(=O)c(F)cn(Cc2ccc(OC)c([N+](=O)[O-])c2)c1=O`, the Potency result is “inactive”.

Regarding `O=C(CSc1ncn[nH]1)Nc1nnc(-c2ccccc2)s1`, the Potency was 0.231 µM (active).

Take `CCn1ncc(C2=NOC(C(=O)NCc3ccccc3)C2)c1C` (stereo unspecified): the Potency was 18.4 µM (active).

For `O=C(CCl)Nc1cccc(S(=O)(=O)NC2=NCCC2)c1`, the Potency is 13 µM (active).

In the case of `COc1ccc(CCCC(=O)N/N=C/c2cccc(OC)c2O)cc1C`, the Potency result was “inactive”.

For `CC(C)CCOc1ccc(CO[C@@H]2[C@H]3OC(C)(C)O[C@H]3O[C@@H]2C(O)CO)cc1` (stereo partly specified), the Potency entry was “inactive”.

Turning to `Cn1c(=O)n(C)c2cc(NS(=O)(=O)c3ccc(Br)s3)ccc21`, the Potency result was “inactive”.

As to `CCN(CC)c1ccc2cc(-c3nc4ccccc4n3C)c(=O)oc2c1`, the Potency is 0.58 µM (active).

For the compound `O=C(CN1CCCc2ccccc21)N/N=C/c1ccccc1O`, the Potency entry was “inactive”.

Consider `N=C1SCC(=O)N1c1ncc(Cc2cccc(Cl)c2)s1`, for which the Potency is 20.6 µM (active).

For the compound `COc1ccc(C2CC(=O)Nc3cc(OC)c(OC)cc32)cc1Br` (stereo unspecified), the Potency is 20.6 µM (active).

Take `COc1cc(C(=O)N/N=C(\C)Cc2ccccc2)cc(OC)c1OC`: the Potency result is “inactive”.

Turning to `CC(C)N1C(=O)/C(=C/c2nc3ccccc3c(=O)n2-c2ccccc2)c2ccccc21`, the Potency was 18.4 µM (active).

Regarding `Cc1ccc(CSc2nc3ccccc3cc2C=O)cc1`, the Potency is 2.91 µM (active).

In the case of `COc1ccc(Nc2cc3n(c(=O)n2)CCc2cc(OC)c(OC)cc2-3)c(C)c1`, the Potency was 5.17 µM (active).

As for `Cc1ccc(C(=O)O)cc1NC(=S)NC(=O)C(c1ccccc1)c1ccccc1`, the Potency result is “inactive”.

Take `COc1ccc(N2CC(C(=O)N3CCC(c4nc5ccccc5[nH]4)CC3)CC2=O)cc1` (stereo unspecified): the Potency entry is “inactive”.

On to `CCOC(=O)C1=C(O)/C(=C/c2ccc(OCC(=O)O)c(OCC)c2)SC1=Nc1ccccc1`, for which the Potency result is “inactive”.

Regarding `COCCCNC(=O)C[C@H]1C[C@H](C(=O)N2CCCCC2)[C@@]2(C)c3[nH]c4ccc(Cl)cc4c3CCN2C1=O`, the Potency result was “inactive”.

On to `CCOCCOC(=O)c1[nH]c2c(c1C)C(=O)CC(c1cccs1)C2` (stereo unspecified), for which the Potency was 2.59 µM (active).

On to `CCCn1nnc(NC(=S)NC(=O)c2ccc(-c3ccc(Br)cc3)o2)n1`, for which the Potency entry is “inactive”.

Turning to `CC(=O)c1ccc(Oc2cc(C)nc(-n3nc(C)cc3C)n2)cc1`, the Potency is 7.31 µM (active).

Regarding `CCOC(=O)c1ccccc1NC(=O)Cn1c(-c2nonc2N)nc2ccccc21`, the Potency is 2.31 µM (active).

Consider `Cc1ccc(/C=[N+](\[O-])c2ccc(N(C)C)cc2)c2nsnc12`, for which the Potency result is “inactive”.

Regarding `Cc1ccc(C(=O)Nc2nc(C)c(C(=O)Nc3ccc4c(c3)CCC4)s2)cc1`, the Potency was 4.61 µM (active).

For `Cc1cn(-c2cccnc2)c(C)c1CNC[C@H]1O[C@@H](n2cnc3c(N)ncnc32)[C@H](O)[C@@H]1O`, the Potency result is “inactive”.

Turning to `Cc1noc(C)c1COc1cccc(C(=O)OCC(=O)N2CC(=O)Nc3ccccc32)c1`, the Potency is 20.6 µM (active).

`CCCCNC(=S)N=Nc1c(O)[nH]c2ccccc12`: the Potency entry is “inactive”.

Consider `CN1c2ccccc2Sc2cc(N)ccc21`, for which the Potency entry was “inactive”.

`O=C(COc1ccccc1-c1ccccc1)N/N=C/c1cccc2ccccc12`: the Potency is 2.06 µM (active).
